# Reference: PubChem BioAssay AID1159580 (chemical genetic matrix, 2015)
# About 2,000 (36%) of roughly 5,500 compounds were called active. Roughly 18% stayed inconclusive and do not appear here. The list shows a part of the results. Values without a mark were called inactive. No stated cut-off is given here; in the data, active means normalized growth mostly below about 0.91 (no sharp cut-off); inconclusive means no clear call, values can overlap the other calls; inactive means mostly above about 0.92.
# Experiment: chemical genetic growth profiling, strain panel (AID 1159580);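 further: tested at 20 µM; growth read once vehicle control cultures reached saturation at 30 °C; 1 = growth at the plate median or of vehicle wells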
# Settings: S. cerevisiae deletion strains, growth OD
# [1] = locus YAR019C, strain CDC15, stronger effect = lower value
# [2] = locus YBL105C, strain PKC1, stronger effect = lower value
# [3] = locus YBR135W, strain CKS1, stronger effect = lower value
# [4] = locus YBR136W, strain MEC1, stronger effect = lower value
# [5] = locus YBR160W, strain CDC28, stronger effect = lower value
# [6] = locus YDL017W, strain CDC7, stronger effect = lower value
# [7] = locus YDL028C, strain MPS1, stronger effect = lower value
# [8] = locus YDL101C, strain DUN1, stronger effect = lower value
# [9] = locus YDL108W, strain KIN28, stronger effect = lower value
# [10] = locus YDL132W, strain cdc53, stronger effect = lower value
# [11] = locus YDL214C, strain PRR2, stronger effect = lower value
# [12] = locus YDR052C, strain DBF4, stronger effect = lower value
# [13] = locus YDR054C, strain cdc34, stronger effect = lower value
# [14] = locus YDR226W, strain ADK1, stronger effect = lower value
# [15] = locus YDR477W, strain SNF1, stronger effect = lower value
# [16] = locus YER123W, strain YCK3, stronger effect = lower value
# [17] = locus YER133W, strain GLC7, stronger effect = lower value
# [18] = locus YFL009W, strain cdc4, stronger effect = lower value
# [19] = locus YFL029C, strain CAK1, stronger effect = lower value
# [20] = locus YFR003C, strain YPI1, stronger effect = lower value
# [21] = locus YFR019W, strain FAB1, stronger effect = lower value
# [22] = locus YFR028C, strain CDC14, stronger effect = lower value
# [23] = locus YGR040W, strain KSS1, stronger effect = lower value
# [24] = locus YGR052W, strain FMP48, stronger effect = lower value
# [25] = locus YGR092W, strain DBF2, stronger effect = lower value
# [26] = locus YHR030C, strain SLT2, stronger effect = lower value
# [27] = locus YHR079C, strain IRE1, stronger effect = lower value
# [28] = locus YHR082C, strain KSP1, stronger effect = lower value
# [29] = locus YHR205W, strain SCH9, stronger effect = lower value
# [30] = locus YIL147C, strain SLN1, stronger effect = lower value
# [31] = locus YJL095W, strain BCK1, stronger effect = lower value
# [32] = locus YJL128C, strain PBS2, stronger effect = lower value
# [33] = locus YJL157C, strain FAR1, stronger effect = lower value
# [34] = locus YJR016C, strain ILV3, stronger effect = lower value
# [35] = locus YJR066W, strain TOR1 (second series), stronger effect = lower value
# [36] = locus YJR066W, strain TOR1, stronger effect = lower value
# [37] = locus YKL048C, strain ELM1, stronger effect = lower value
# [38] = locus YKL067W, strain YNK1, stronger effect = lower value
# [39] = locus YKL101W, strain HSL1, stronger effect = lower value
# [40] = locus YKL193C, strain SDS22, stronger effect = lower value
# [41] = locus YKL203C, strain TOR2, stronger effect = lower value
# [42] = locus YLR113W, strain HOG1, stronger effect = lower value
# [43] = locus YLR133W, strain CKI1, stronger effect = lower value
# [44] = locus YLR403W, strain SFP1, stronger effect = lower value
# [45] = locus YML070W, strain DAK1, stronger effect = lower value
# [46] = locus YMR001C, strain CDC5, stronger effect = lower value
# [47] = locus YMR205C, strain PFK2 (second series), stronger effect = lower value
# [48] = locus YMR277W, strain FCP1, stronger effect = lower value
# [49] = locus YNL006W, strain LST8, stronger effect = lower value
# [50] = locus YNL020C, strain ARK1, stronger effect = lower value
# [51] = locus YNL161W, strain CBK1, stronger effect = lower value
# [52] = locus YNL183C, strain NPR1, stronger effect = lower value
# [53] = locus YNL207W, strain RIO2, stronger effect = lower value
# [54] = locus YNL222W, strain SSU72, stronger effect = lower value
# [55] = locus YNL307C, strain MCK1 (second series), stronger effect = lower value
# [56] = locus YOL078W, strain AVO1, stronger effect = lower value
# [57] = locus YOL136C, strain PFK27, stronger effect = lower value
# [58] = locus YOR061W, strain CKA2, stronger effect = lower value
# [59] = locus YOR119C, strain RIO1, stronger effect = lower value
# [60] = locus YOR231W, strain MKK1, stronger effect = lower value
# [61] = locus YOR329C, strain SCD5, stronger effect = lower value
# [62] = locus YPL031C, strain PHO85, stronger effect = lower value
# [63] = locus YPL153C, strain RAD53, stronger effect = lower value
# [64] = locus YPL204W, strain HRR25, stronger effect = lower value
# [65] = locus YPL209C, strain IPL1, stronger effect = lower value
# [66] = locus YPL256C, strain CLN2, stronger effect = lower value
# [67] = locus YPR025C, strain CCL1, stronger effect = lower value
# [68] = locus YPR106W, strain ISR1, stronger effect = lower value
# [69] = locus YPR111W, strain DBF20, stronger effect = lower value
# [70] = strain NNK1, stronger effect = lower value
# [71] = strain TSCII, stronger effect = lower value
structure (smiles),measurement,setting,value
COC(=O)c1sccc1NS(=O)(=O)c1cc(Cl)cc(Cl)c1,normalized growth,[1],0.955
same,normalized growth,[2],0.946
same,normalized growth,[3],0.958
same,normalized growth,[4],0.951
same,normalized growth,[5],0.947
same,normalized growth,[6],0.954
same,normalized growth,[7],0.958
same,normalized growth,[8],0.949
same,normalized growth,[9],0.961
same,normalized growth,[10],0.958
same,normalized growth,[11],0.975
same,normalized growth,[12],0.957
same,normalized growth,[13],0.944
same,normalized growth,[14],0.954
same,normalized growth,[15],0.977
same,normalized growth,[16],0.994
same,normalized growth,[17],0.987
same,normalized growth,[18],0.954
same,normalized growth,[19],0.951
same,normalized growth,[20],0.957
same,normalized growth,[21],0.967
same,normalized growth,[22],0.958
same,normalized growth,[23],0.981
same,normalized growth,[24],1.05
same,normalized growth,[25],0.948
same,normalized growth,[26],1.04
same,normalized growth,[27],1.01
same,normalized growth,[28],1.06
same,normalized growth,[29],0.992
same,normalized growth,[30],0.955
same,normalized growth,[31],1.07
same,normalized growth,[32],0.925
same,normalized growth,[33],0.976
same,normalized growth,[34],0.959
same,normalized growth,[35],1.01
same,normalized growth,[36],1.06
same,normalized growth,[37],0.939
same,normalized growth,[38],0.973
same,normalized growth,[39],0.959
same,normalized growth,[40],0.958
same,normalized growth,[41],1.05
same,normalized growth,[42],0.92
same,normalized growth,[43],0.962
same,normalized growth,[44],0.996
same,normalized growth,[45],0.991
same,normalized growth,[46],0.949
same,normalized growth,[47],0.978
same,normalized growth,[48],0.96
same,normalized growth,[49],0.96
same,normalized growth,[50],0.964
same,normalized growth,[51],0.954
same,normalized growth,[52],1.02
same,normalized growth,[53],0.955
same,normalized growth,[54],0.953
same,normalized growth,[55],0.956
same,normalized growth,[56],0.963
same,normalized growth,[57],0.996
same,normalized growth,[58],0.979
same,normalized growth,[59],1.03
same,normalized growth,[60],0.986
same,normalized growth,[61],0.961
same,normalized growth,[62],0.987
same,normalized growth,[63],1.01
same,normalized growth,[64],0.975
same,normalized growth,[65],0.947
same,normalized growth,[66],0.963
same,normalized growth,[67],0.957
same,normalized growth,[68],0.945
same,normalized growth,[69],0.935
same,normalized growth,[70],0.948
same,normalized growth,[71],0.952
COC(=O)C1=C(Nc2ccccc2NS(=O)(=O)c2ccc(C(F)(F)F)cc2Cl)CSC1,normalized growth,[1],0.977
same,normalized growth,[2],0.983
same,normalized growth,[3],0.976
same,normalized growth,[4],0.978
same,normalized growth,[5],0.977
same,normalized growth,[6],0.973
same,normalized growth,[7],0.976
same,normalized growth,[8],0.962
same,normalized growth,[9],0.985
same,normalized growth,[10],0.984
same,normalized growth,[11],0.939
same,normalized growth,[12],0.987
same,normalized growth,[13],0.995
same,normalized growth,[14],0.972
same,normalized growth,[15],0.947
same,normalized growth,[16],0.944
same,normalized growth,[17],0.966
same,normalized growth,[18],0.985
same,normalized growth,[19],0.973
same,normalized growth,[20],0.984
same,normalized growth,[21],0.976
same,normalized growth,[22],0.964
same,normalized growth,[23],0.933
same,normalized growth,[24],1.03
same,normalized growth,[25],0.957
same,normalized growth,[26],0.977
same,normalized growth,[27],0.97
same,normalized growth,[28],1.02
same,normalized growth,[29],0.972
same,normalized growth,[30],0.987
same,normalized growth,[31],0.985
same,normalized growth,[32],0.919
same,normalized growth,[33],0.949
same,normalized growth,[34],0.972
same,normalized growth,[35],0.942
same,normalized growth,[36],1.03
same,normalized growth,[37],0.945
same,normalized growth,[38],0.959
same,normalized growth,[39],0.932
same,normalized growth,[40],0.975
same,normalized growth,[41],1.01
same,normalized growth,[42],0.84 (active)
same,normalized growth,[43],0.937
same,normalized growth,[44],0.903
same,normalized growth,[45],0.928
same,normalized growth,[46],0.977
same,normalized growth,[47],0.952
same,normalized growth,[48],0.985
same,normalized growth,[49],0.989
same,normalized growth,[50],0.951
same,normalized growth,[51],0.977
same,normalized growth,[52],0.966
same,normalized growth,[53],0.967
same,normalized growth,[54],0.978
same,normalized growth,[55],0.953
same,normalized growth,[56],0.975
same,normalized growth,[57],0.935
same,normalized growth,[58],0.955
same,normalized growth,[59],1.02
same,normalized growth,[60],0.91
same,normalized growth,[61],0.985
same,normalized growth,[62],0.971
same,normalized growth,[63],0.948
same,normalized growth,[64],0.936
same,normalized growth,[65],0.975
same,normalized growth,[66],0.918
same,normalized growth,[67],0.982
same,normalized growth,[68],0.943
same,normalized growth,[69],0.979
same,normalized growth,[70],0.971
same,normalized growth,[71],0.978
COCc1cc(=O)n2[nH]c(C(C)(C)C)cc2n1,normalized growth,"locus YAL013W, strain DEP1, stronger effect = lower value",1.01
same,normalized growth,"locus YBR229C, strain ROT2, stronger effect = lower value",0.986
same,normalized growth,[8],0.996
same,normalized growth,"locus YDR150W, strain NUM1, stronger effect = lower value",1.04
same,normalized growth,"locus YEL061C, strain CIN8, stronger effect = lower value",0.939
same,normalized growth,"locus YGR078C, strain PAC10, stronger effect = lower value",1.01
same,normalized growth,[26],1.07
same,normalized growth,"locus YHR087W, strain rtc3, stronger effect = lower value",1.01
same,normalized growth,"locus YJL187C, strain SWE1, stronger effect = lower value",0.162 (active)
same,normalized growth,"locus YJR043C, strain POL32, stronger effect = lower value",1.04
same,normalized growth,"locus YJR075W, strain HOC1, stronger effect = lower value",1.01
same,normalized growth,"locus YLR039C, strain RIC1, stronger effect = lower value",1.02
same,normalized growth,"locus YLR058C, strain SHM2 (second series), stronger effect = lower value",0.988
same,normalized growth,"locus YLR085C, strain ARP6, stronger effect = lower value",0.959
same,normalized growth,"locus YLR262C, strain YPT6, stronger effect = lower value",1.03
same,normalized growth,"locus YML094W, strain GIM5, stronger effect = lower value",0.986
same,normalized growth,"locus YMR219W, strain ESC1, stronger effect = lower value",0.996
same,normalized growth,"locus YMR263W, strain SAP30, stronger effect = lower value",1.04
same,normalized growth,"locus YNL153C, strain GIM3, stronger effect = lower value",1.02
same,normalized growth,"locus YNL298W, strain CLA4 (second series), stronger effect = lower value",0.965
same,normalized growth,"locus YNL322C, strain KRE1, stronger effect = lower value",0.999
same,normalized growth,"locus YNR030W, strain Alg12, stronger effect = lower value",1.01
same,normalized growth,"locus YPL055C, strain LGE1, stronger effect = lower value",1.08
same,normalized growth,"locus YPL241C, strain CIN2, stronger effect = lower value",0.977
same,normalized growth,"locus YPR135W, strain CTF4, stronger effect = lower value",1.14
